Assay results from PubChem BioAssay AID1209 (Sanford-Burnham Center for Chemical Genomics, 2008).
Out of some 190,000 compounds screened, about 810 (0.43%) were called active. The sample holds actives, similar compounds and a random draw of the others, so the mix is not that of the screen. Values without a mark were called inactive. No stated cut-off is given here; in the data, active means inhibition above about 50%; inactive means the rest.

biological target: Mannose-6-phosphate isomerase (Homo sapiens) (UniProt P34949); assay: inhibitors of human PMI, primary screen, biochemical, fluorescence intensity, coupled assay (AID 1209); conditions: purified PMI enzyme, at 20 µM, active compounds read high;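 further: plate controls were DMSO vehicle for no effect and wells lacking substrate for full effect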
Sequence (P34949 whole entry, looked up): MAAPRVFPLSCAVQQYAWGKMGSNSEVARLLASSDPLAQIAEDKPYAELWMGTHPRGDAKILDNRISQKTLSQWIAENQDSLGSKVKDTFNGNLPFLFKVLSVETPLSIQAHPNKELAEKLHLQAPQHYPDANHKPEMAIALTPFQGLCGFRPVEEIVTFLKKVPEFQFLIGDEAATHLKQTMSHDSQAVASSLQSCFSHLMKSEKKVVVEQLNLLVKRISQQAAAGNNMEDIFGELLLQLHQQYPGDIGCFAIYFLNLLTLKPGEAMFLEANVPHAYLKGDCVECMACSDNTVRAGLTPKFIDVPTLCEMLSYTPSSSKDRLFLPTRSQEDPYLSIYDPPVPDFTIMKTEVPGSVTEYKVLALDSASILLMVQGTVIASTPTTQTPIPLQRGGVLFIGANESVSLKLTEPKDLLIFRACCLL

| Compound | inhibition |
| --- | --- |
| Cc1nn(CC(=O)Nc2nccs2)c(C)c1[N+](=O)[O-] | -3.9% |
| Oc1c(C(c2ccccc2)N2CCCCC2)sc2ncnn12 (stereo not drawn) | -8.5% |
| OCCNCc1cc(Br)ccc1OCc1ccc(Cl)cc1 | 10.8% |
| COc1ccc(/C=C/C(=O)OCC(=O)Nc2c(C)cccc2C)cc1 | -7.6% |
| CCOC(=O)c1cc(CC)sc1/N=C/c1c(O)ccc2ccccc12 | 37.2% |
| Cc1ccccc1C(=O)NCCc1nnc(SCC(=O)Nc2nc(-c3ccccc3)cs2)n1C | -0.8% |
| COc1ccc(CC(NC(C)=O)C(=O)NC2CCN(C(=O)NCc3ccccc3)CC2)cc1OC (stereo not drawn) | -4.4% |
| COc1ccc(C(=O)NCc2ccccc2)cc1Br | 1.4% |
| CCCN(CC1CC1)c1nc(N)c2c(N)nc(OC)cc2c1C#N | 47.8% |
| O=S(=O)(Nc1cccnc1)c1ccc(Cl)c(C(F)(F)F)c1 | 6% |
| COc1ccc(C(=O)CNc2ccc3ccccc3c2)cc1 | 76.9% (active) |
| O=C1CCCN2N=C(SCC(=O)N3N=C(c4ccc(Br)cc4)CC3c3ccc(F)cc3)SC2=N1 (stereo not drawn) | 22.3% |
| CCOC(=O)c1c(C)nc2ccc(C)cn12 | -2.7% |
| C/C(CC1CC(C)OC1=O)=N\NC(N)=S (stereo not drawn) | 17.6% |
| COc1ccccc1NC(=O)Cn1cnc2c(oc3ccccc32)c1=O | 4.7% |
| N#Cc1cn(CCOC(=O)c2cccc(C(F)(F)F)c2)c(=O)[nH]c1=O | 4.3% |
| Cc1ccc(S(=O)(=O)N(C)C)cc1NC(=S)Nc1ccc2cn[nH]c2c1 | 55.4% (active) |
| Cc1cc(C(C)(C)C)c(O)c(C(C)(C)C)c1 | 0% |
| COc1cc2c(cc1/C=C/C(=O)O)OC(C)C2 (stereo not drawn) | 9.4% |
| Cc1ncc(CO)c(/C=N/NC(=O)c2ccc(O)cc2)c1O | 3.5% |
| Cc1nc2c(C(=O)NCCc3ccccc3Cl)c[nH]n2c(=O)c1Cl | 2.9% |
| Oc1ccc(COCc2ccccc2)c2cccnc12 | 46.1% |
| O=C(C1CCN(Cc2ccccc2)CC1)N1CCCC1 | -5.2% |
| O=c1[nH]c2ccc(N=Cc3c(O)ccc4cc(Br)ccc34)cc2[nH]1 | 64.6% (active) |
| Cc1nn(-c2ccccn2)c2c1C(=O)C(Br)CC2 (stereo not drawn) | 72% (active) |

| Compound | inhibition |
| --- | --- |
| Cc1cccc(-n2ccnc2SCC(=O)N2CCCc3ccccc32)c1C | 5.4% |
| O=C(c1cc(-c2ccco2)on1)N1CCOCC1 | 20.8% |
| C/C(CC(=O)N1CCN(C=O)CC1)=N\NC(=O)c1ccc(Cl)cc1 | -0.6% |
| Cc1ccc(C)n1-c1cc(S(=O)(=O)N2CCOCC2)ccc1N1CCCC1 | 9.8% |
| CN(CCC1CCOCC1)C(=O)CC1C(=O)NCCN1C/C=C/c1ccccc1 (stereo not drawn) | 5.6% |
| CCCCn1c(=S)[nH]c2ccc(N3CCOCC3)cc2c1=O | -8.1% |
| CCc1nn(C(C)C(=O)N2CCN(Cc3ccccc3)CC2)c(=O)c2cc3occc3n12 (stereo not drawn) | 16.5% |
| Cc1ccc(S(=O)(=O)N2CCCC(C(=O)NCc3cccnc3)C2)cc1Cl (stereo not drawn) | 12.2% |
| S=c1[nH]nc(Cc2ccc(Br)cc2)n1/N=C/c1ccc(Cl)cc1 | 51.1% (active) |
| Cc1ccc(Cl)cc1NC(=O)N[C@@H](C)C(=O)O | -0.2% |
| CCOC(=O)c1c(N)sc2c1CCCC2 | 5.6% |
| Oc1ccc(Cl)cc1C=Nc1ccc2c3c(cccc13)CC2 | 50.8% (active) |
| Cc1ccc(S(=O)(=O)NCCOc2nc(N(C)C)nc(N3CCOCC3)n2)cc1 | 16.3% |
| CN1C(=O)/C(=C/C=C2/CCCN2C)N(C)C1=S | 35.8% |
| O=C1CCCC/C1=C/Nc1ccc2c(c1)OCO2 | -14.5% |
| O=S1(=O)CC(O)C(NCc2ccco2)C1 (stereo not drawn) | -0.2% |
| O=C(c1cc(-c2ccco2)on1)N1CCN(c2ccccc2)CC1 | 53.5% (active) |
| CC1(C)NC(=O)N(CCOCCOc2ccccc2-c2ccccc2)C1=O | -2.9% |
| C=CCSc1nnc(C)n1-c1ccc(Cl)cc1 | 21.9% |
| Cc1ccc(-c2nc(N)sc2-c2ccc(C)cc2)cc1 | 13.3% |
| Cc1cc(N/N=C/c2ccccc2)nc(NCc2ccccc2)n1 | 21.5% |
| Cn1ccnc1SCC(=O)c1c[nH]c2ccccc12 | 4.5% |
| C=CCOC(=O)C1=C(C)NC(SCC(=O)NC(=O)OCC)=C(C#N)C1c1cccnc1 (stereo not drawn) | -29.7% |
| Cc1cccnc1Nc1nc(-c2ccc(O)c(O)c2)cs1 | 52.3% (active) |
| O=C(CSc1ccc([N+](=O)[O-])cc1)Nc1cccc(S(=O)(=O)Nc2ccccc2F)c1 | 62.2% (active) |

| Compound | inhibition |
| --- | --- |
| CCCSc1nnc2[nH]c(=O)cc(N)n12 | -1.4% |
| CSC1=N/C(=C\c2cccc(F)c2)C(=O)S1 | -4.9% |
| Cc1cc(C)n(-c2ccc([N+](=O)[O-])cc2)n1 | 7% |
| O=C(NNC(=O)c1cc(OCC(F)(F)F)ccc1OCC(F)(F)F)c1ccc(Cl)c(Cl)c1 | 16.5% |
| Cc1ccc(NC(=O)NC2C(NC(=O)Nc3ccc(C)cc3)N(C)C(=O)N2C)cc1 (stereo not drawn) | 9.5% |
| Nc1c2c(nc3ccc(Br)cc13)N(c1ccccc1)CC2 | 17% |
| Cc1cccc(C)c1NC(=O)C1(N(Cc2ccco2)C(=O)Cn2nnnc2N)CCCCC1 | 4.1% |
| Oc1ccc(/C=N/Nc2nc(N3CCCC3)nc(N3CCCC3)n2)cc1O | 57.6% (active) |
| COc1ccc(OC)c(NS(=O)(=O)c2ccc(NC(=O)c3ccc(NS(C)(=O)=O)cc3)cc2)c1 | 1.4% |
| CC(C)(C)c1ccc(C(=O)NNC(=S)NCC2CCCO2)cc1 (stereo not drawn) | -0.9% |
| COc1ccc(S(=O)(=O)N2CCOCC2)cc1NC(=O)CN1CCCCCC1 | -4.3% |
| CN(Cc1ccccc1)C(=O)COC(=O)c1ccc(Cl)c(N)c1 | 9.3% |
| O=C(CSc1n[nH]c(-c2ccncc2)n1)NC1CCS(=O)(=O)C1 (stereo not drawn) | 77.1% (active) |
| O=C(/C=C/c1ccccc1)NCCN1CCOCC1 | 2.1% |
| Cc1c(NC(=O)CCC2CCCCC2)c(=O)n(-c2ccccc2)n1C | -13.7% |
| COc1ccc(C(=O)Nc2ccc(Cl)c(S(=O)(=O)Nc3ccccc3OC)c2)cc1 | 16.8% |
| Cc1ccc(NC(=O)Cn2cc(C(F)(F)F)cc(Cl)c2=O)cc1Cl | 3.2% |
| O=C(Nc1ccccc1NC(=O)NC1CCCCC1)NC1CCCCC1 | 6% |
| CC(C)(C)c1nn(-c2ccccc2)c2nc(Cl)c(C=O)cc12 | -1.5% |
| CN(C)c1ccc(/C=C/C=N/Nc2nc(N3CCOCC3)nc(N3CCOCC3)n2)cc1 | 7.3% |
| Fc1ccc(C2CCCN2Cc2nc(Cc3ccccc3)no2)cc1 (stereo not drawn) | -7% |
| CCn1c(CNC(=O)Cc2ccc(OC)cc2)nnc1SCCOc1ccccc1 | -11.5% |
| O=C(NCC(c1ccco1)N1CCN(c2ccccc2F)CC1)OCc1ccccc1 (stereo not drawn) | 18% |
| O=C(O)CCCC(=O)Nc1cc([N+](=O)[O-])ccc1O | 9.3% |
| CC(=O)c1c(C)[nH]c(C(=O)OCC(=O)Nc2cc(Cl)ccc2[N+](=O)[O-])c1C | 9.3% |

| Compound | inhibition |
| --- | --- |
| COc1ccc(N=c2oc3cc(O)ccc3cc2C(=O)Nc2ccccn2)cc1OC | 14.8% |
| Nc1[nH]c(=S)[nH]c(=O)c1-c1ccccc1 | 21.9% |
| OCCCNC(=S)Nc1ccc2nccnc2c1 | -2.7% |
| Clc1ccc2[nH]c3c(c2c1)CCc1cn[nH]c1-3 | 12.6% |
| COc1cc(C2CC(=O)N3CN(Cc4ccccc4)CSC3=C2C#N)ccc1OCc1ccccc1 (stereo not drawn) | 45.4% |
| COc1ccc(-c2csc(NC(=O)c3cc(=O)c4ccccc4o3)n2)cc1OC | -9.2% |
| Cc1cnn(C(=O)c2oc3ccccc3c2C)c1 | -1.3% |
| CCC(=O)OCCNc1cc(SCCC(=O)OC)c2nonc2c1[N+](=O)[O-] | 79.5% (active) |
| Oc1ccc(C=Nc2ccc3ncccc3c2)c(O)c1 | 68.4% (active) |
| COC(=O)c1cccc(-n2cnnn2)c1 | -6.9% |
| CN1C(=O)/C(=C\C=C2/CCCN2C)N(C)C1=S | 53.2% (active) |
| CN1C=C/C(=C\c2cc[n+](C)c3ccccc23)c2ccccc21 | 59.2% (active) |
| Cc1c(C)n(C(=O)CN2CCC(C(N)=O)CC2)c2ccccc12 | 7.2% |
| COc1ccc(/C=N/NC(=O)CCN2CCN(c3ccccc3)CC2)c(OC)c1OC | -3.2% |
| Cc1oc2cc(O)ccc2c(=O)c1Oc1ccccc1 | 9.2% |
| O=c1c(C/C=C/c2ccccc2)c(O)ccn1Cc1ccc(Cl)cc1Cl | 13.5% |
| CC(C)=C1C2CCC1C1C(=O)N(c3nccs3)C(=O)C21 (stereo not drawn) | -3.3% |
| Cc1c(Cc2ccccc2)c(=O)oc2c(O)c(O)ccc12 | 77.6% (active) |
| CCN(CC)c1ccc(NC(=O)c2ccccc2Br)cc1S(=O)(=O)Nc1ccccc1OC | 63.9% (active) |
| COC(=O)CCC(=O)Nc1cc(S(=O)(=O)Nc2ccc(Cl)cc2)ccc1N1CCOCC1 | 21.8% |
| CC(C)c1ccc(C2=C(O)c3ccccc3C(=O)C2=O)cc1 | -3.9% |
| CC(O)[C@@H](C(=O)N1CCNCC1)n1cc(CCCCN)nn1 (stereo partly drawn) | 4% |
| O=c1[nH]cnc2c1sc(=S)n2-c1ccccc1 | 50.7% (active) |
